The source of these data is PubChem BioAssay AID1745848 (National Center for Advancing Translational Sciences (NCATS), 2022).

The structures appear in SMILES notation. The whole screen tested about 2,100 compounds, of which about 940 (45%) were called active. Roughly 48% stayed inconclusive and do not appear here. Calls follow the shape of the dose curve; as a rule, active = well fitted inhibition curve with a large enough effect; inconclusive = small, poorly fitted or top-dose-only effect; inactive = no such curve, though single readings can be large or run the other way. The set was probably picked from earlier hits. This is one part of the list.
Potency is read from the fitted curve at half-maximal effect.

The nature of this test: Confirmatory qHTS for Inhibitors of ATXN expression. Also: nearly all actives have a fitted effect of over 65% in size. The settings on record: ATXN2-luciferase reporter cells, luminescence, 24 h; series mostly up to 11.5 µM. Summed up: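 A titration, incubated 24 h with reporter cells expressing ATXN2-luciferase. Luminescence (SteadyGlo) gives ATXN2 expression, multiplexed GF-AFC fluorescence gives viability; normalised to DMSO and medium-only wells.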
In general terms: Quantitative high-throughput screening tests each substance at several concentrations.
On to `COC(=O)c1cc(=O)n(CCc2ccc(OC)c(OC)c2)c(=Nc2ccc(F)c(Cl)c2)s1`, for which the Potency is 3.16 µM (active).

As for `N#C/C(=C\C=C\c1ccccc1[N+](=O)[O-])C(=O)NC1CCCCC1`, the Potency is 17.8 µM (active).

`CCOC(=O)c1c(CSc2nc(C)cc(C)c2C#N)n(C)c2cc(Br)c(OC(C)=O)cc12`: the Potency entry was “inactive”.

For `COc1ccc(/C(N)=N/OC(=O)N2CCOCC2)cc1`, the Potency entry is “inactive”.

On to `Cc1cc(N2CCN(C)CC2)ccc1NC(=O)c1ccc(-c2ccc(Cl)cc2)o1`, for which the Potency was 14.1 µM (active).

Consider `CCN(CC)CCn1c2ccccc2c2cnc(N)c(C#N)c21`, for which the Potency was 1.58 µM (active).

Take `COc1cccc2c1C(=O)c1c(O)c3c(c(O)c1C2=O)C[C@](O)(C(C)=O)C[C@H]3O[C@@H]1C[C@@H](N)[C@@H](O)[C@@H](C)O1`: the Potency was 0.282 µM (active).

As to `COCC(C)n1c(C)cc(C(=O)COC(=O)c2cccn2C)c1C` (configuration not stated), the Potency was 2.24 µM (active).

Turning to `O=C(NN=C(c1ccccc1)c1ccccn1)c1ccccc1`, the Potency was 2.24 µM (active).

Regarding `Cc1nnc(SC(C)C(=O)Nc2ccc(Cl)cn2)n1Cc1ccccc1` (configuration not stated), the Potency entry is “inactive”.

On to `O=C(c1cnc(N2CCN(c3ccccn3)CC2)c2ccccc12)N1CCN(c2cccc(Cl)c2)CC1`, for which the Potency was 6.31 µM (active).

Take `O=C(COc1ccccc1)NCC(=O)N/N=C/c1ccc(O)cc1O`: the Potency is 15.8 µM (active).

Take `COc1ccc(N2C3=C(CC4=C2CC(C)(C)CC4=O)C(=O)CC(C)(C)C3)cc1`: the Potency result was “inactive”.

As for `Cc1ccc(C)c(NC(=O)CSc2n[nH]c(-c3ccccn3)n2)c1`, the Potency is 22.4 µM (active).

Regarding `CCCCCc1ccc(OCCC[n+]2ccccc2)c(CCCCC)c1`, the Potency is 14.1 µM (active).

For the compound `CCOC(=O)c1c(-c2ccccc2)oc2cc(CN(C)C)c(O)c(CN(C)C)c12`, the Potency was 3.16 µM (active).

For the compound `O=C(Nc1nc(NC(=O)c2ccco2)n(-c2ccccc2)n1)c1ccccc1`, the Potency was 3.16 µM (active).

As for `Cc1ccc(-c2cc(C(=O)N/N=C/c3ccccc3O)n[nH]2)o1`, the Potency is 7.08 µM (active).

As for `Cc1cc(C)c2nc(NNC(=O)c3ccc(S(=O)(=O)N4CC(C)CC(C)C4)cc3)sc2c1` (configuration not stated), the Potency was 3.55 µM (active).

For `COc1ccccc1OCCN1CSC(=S)N(C)C1`, the Potency was 17.8 µM (active).

For the compound `Cc1nnc(N/N=C/c2ccccn2)[nH]c1=O`, the Potency is 1.41 µM (active).

Take `CC(C)CC(=NNC(=O)c1ccncc1)c1cc(Cl)ccc1O`: the Potency is 0.708 µM (active).

For the compound `CC1CCN(Cc2c(C(=O)N/N=C/c3cc(Br)ccc3O)nnn2-c2nonc2N)CC1`, the Potency is 0.794 µM (active).

Regarding `O=C(N/N=C/c1ccc(O)cc1O)/C(=C/c1ccccc1)CCO`, the Potency is 0.794 µM (active).

With `COc1ccc(CNCC(O)(c2ccc(Cl)cc2)c2ccc(Cl)cc2)cc1OC`, the Potency was 3.16 µM (active).

Regarding `Cc1cccc(OCC(=O)NCC(=O)N/N=C/c2cc(Br)cc(Br)c2O)c1`, the Potency was 8.91 µM (active).

For `O=C(c1cccc(Cl)c1)c1nn(-c2ccccc2)c(=O)cc1C(F)(F)F`, the Potency was 31.6 µM (active).

As for `Cc1cc(C)n(-c2ccc(C(=O)N3CCN(S(=O)(=O)c4cccc(Br)c4)CC3)cc2)n1`, the Potency result is “inactive”.

Consider `O=C(CNC(=O)c1ccccc1F)N/N=C/c1cc(Br)ccc1OC(=O)/C=C/c1ccco1`, for which the Potency was 11.2 µM (active).

Turning to `COc1ccc(C(=O)NCC(=O)N/N=C/c2ccc([N+](=O)[O-])s2)cc1OC`, the Potency was 10 µM (active).

`CCOC(=O)c1c(SCCN2CCCC2)n(-c2ccccc2)c(=S)n(-c2ccccc2)c1=O`: the Potency was 2.24 µM (active).

Regarding `O=C(Nc1nc(-c2ccccn2)cs1)c1ccc(F)c(S(=O)(=O)N2CCOCC2)c1`, the Potency is 1.78 µM (active).

On to `C=CCc1cccc(/C=N/NC(=O)CNc2ccccc2OC)c1O`, for which the Potency was 5.01 µM (active).

As to `Cc1ccc(/C=C2\SC(=S)N(CCCC(=O)Nc3nccs3)C2=O)cc1`, the Potency was 7.08 µM (active).

On to `COc1cc(OC)cc(-c2cc3nc(C)c(CCC(=O)O)c(C)n3n2)c1`, for which the Potency is 0.562 µM (active).

`CN(C)CCNc1ccc2nnn3c4ccc(O)cc4c(=O)c1c23`: the Potency was 2 µM (active).

Consider `CS/C(=C\[N+](=O)[O-])Nc1ccc(OC(F)(F)F)cc1`, for which the Potency was 11.2 µM (active).

For `O=C(NC(=S)N1CCN(c2ccc(F)cc2)CC1)c1cccs1`, the Potency result was “inactive”.

`Cc1nc(-c2ccc(C(F)(F)F)cc2)sc1C(=O)NN`: the Potency is 14.1 µM (active).

For `COc1ccc(/C=C2\CN(Cc3ccccc3)C/C(=C\c3ccc(OC)c(O)c3)C2=O)cc1O`, the Potency was 3.98 µM (active).

Turning to `O=C(CCN1C(=O)C2CC=CCC2C1=O)Nc1nc(-c2ccc(F)c(F)c2)cs1` (configuration not stated), the Potency entry is “inactive”.

As for `CC[C@H]1CN2CCc3cc(OC)c(OC)cc3[C@@H]2C[C@@H]1C[C@H]1NCCc2cc(OC)c(OC)cc21`, the Potency is 0.0447 µM (active).

For `Nc1c(C(=O)NCc2ccc(F)cc2)c2nc3ccccc3nc2n1CCCN1CCOCC1`, the Potency is 3.16 µM (active).

Consider `CCC(=O)NC(c1ccc(OC)cc1)c1cc(Cl)c2cccnc2c1O` (configuration not stated), for which the Potency is 3.16 µM (active).

Take `Cc1ccc2nc(-c3ccccn3)c(NC3CCCC3)n2c1`: the Potency entry was “inactive”.

Take `O=C(N/N=C/c1ccc([N+](=O)[O-])s1)c1ccccc1Br`: the Potency is 14.1 µM (active).

Consider `CN(C)C(=O)c1cccc(-c2cnc3c(NC=O)cc(-c4ccc(F)cc4)cn23)c1`, for which the Potency entry is “inactive”.

For `CC(=O)NC(c1ccc2ccccc2c1)c1ccc2cccnc2c1O` (configuration not stated), the Potency was 0.141 µM (active).

As for `Cc1ccc(S(=O)(=O)Nc2cc(Cl)c(O)c3ncccc23)cc1`, the Potency is 3.55 µM (active).

Consider `N#CC1=C(N)N2C(=C(C#N)C1c1cccc(Br)c1)Nc1ccccc12` (configuration not stated), for which the Potency was 3.16 µM (active).

Consider `COc1cc(/C=N\NC(=O)CC#N)ccc1OC/C=C/c1ccccc1`, for which the Potency was 28.2 µM (active).

On to `O=C(Nc1ccc(Cl)c(Cl)c1)Nc1nnc(CSc2ccccc2)s1`, for which the Potency was 1.78 µM (active).

For `Cc1cc(C(=O)N/N=C/c2cc(Br)ccc2OC(=O)c2ccccc2)n[nH]1`, the Potency is 2.51 µM (active).

With `CCOC(=O)c1c2ccc(OCC(=O)N/N=C/c3ccc(C)cc3)cc2n2ccccc12`, the Potency is 11.2 µM (active).

Regarding `O=C(N/N=C\c1cc(Cl)ccc1O)c1ccc(S(=O)(=O)N2CCCCC2)cc1`, the Potency is 0.708 µM (active).

As for `CN(c1ccccc1)S(=O)(=O)c1ccc(C(=O)Nc2nnc(-c3ccc(F)cc3)o2)cc1`, the Potency was 15.8 µM (active).

As for `CC(=O)C(C(C)=O)c1c(Cl)c(O)c(O)c2c(C(=O)c3ccccc3)coc12`, the Potency was 5.62 µM (active).

On to `Cc1cc(/C=N/n2c(COc3ccccc3)nc3ccccc3c2=O)c(O)c([N+](=O)[O-])c1`, for which the Potency was 7.94 µM (active).

Turning to `CC1=CC(C)(C)Nc2ccc(OC(=O)CN3C(=O)CCC3=O)cc21`, the Potency is 3.55 µM (active).

`Cc1cc(C)cc(NC(=O)CCc2nc3sc4c(c3c(=O)[nH]2)CCCC4)c1`: the Potency was 0.708 µM (active).

Take `Cc1ccc(/C=C2\SC(=S)N(CCCC(=O)Nc3ccc(O)cc3)C2=O)cc1`: the Potency entry is “inactive”.

Consider `O=C(N/N=C(\Cc1ncc[nH]1)c1ccccc1)c1cccnc1`, for which the Potency is 3.16 µM (active).

As for `CCn1c2ccccc2c2cc(C3C(C#N)=C(N)Oc4n[nH]c(COC)c43)ccc21` (configuration not stated), the Potency was 2.82 µM (active).

In the case of `S=C(NC1CCCCC1)N1CCOCCOCCN(C(=S)NC2CCCCC2)CCOCCOCC1`, the Potency is 3.16 µM (active).

As to `Cc1ccc(CN2CCSc3ccc(C(=O)NC4CCN(Cc5ccccc5)CC4)cc32)cc1`, the Potency is 3.16 µM (active).

For the compound `O=C(Nc1ccc(NC(=O)c2ccco2)cc1)c1ccc2c(c1)OCCO2`, the Potency was 14.1 µM (active).

Regarding `Cc1nc2ccccc2c(=O)n1/N=C/c1c(O)ccc2oc3c(c12)CCCC3`, the Potency was 15.8 µM (active).

Consider `Cc1cccc2sc(NNC(=O)c3ccc(S(=O)(=O)N4CCCC(C)C4)cc3)nc12` (configuration not stated), for which the Potency was 7.94 µM (active).

Take `C/[N+]([O-])=C\c1cccc(OCCN2CCN(c3ncc(C(F)(F)F)cc3Cl)CC2)c1`: the Potency entry was “inactive”.

Take `O=C(C1CCCCC1)N1CCN(c2ccnc3cc(Cl)ccc23)CC1`: the Potency was 3.98 µM (active).

Turning to `COc1cccc(OC)c1C(=O)OCC(=O)NC(=O)NCc1ccccc1`, the Potency result is “inactive”.

As for `Cc1ccc(/C=C2/SC(=S)N(CCCC(=O)Nc3ccc(O)cc3)C2=O)cc1`, the Potency was 1.41 µM (active).

`O=[N+]([O-])c1ccc(O)c(/C=N\N=C2c3ccccc3-c3ccccc32)c1`: the Potency is 3.98 µM (active).

Consider `CC(=O)Nc1cccc(-c2ccnc3c2CC(C)(C(=O)Nc2ccc(Cl)cc2)O3)c1` (configuration not stated), for which the Potency was 10 µM (active).

Turning to `Cn1ncc2c(N3CCN(c4ccc(Cl)c(Cl)c4)CC3)ncnc21`, the Potency was 1.58 µM (active).

For the compound `O=C(N/N=C/c1sc(N2CCOCC2)nc1-c1ccccc1)c1ccccc1O`, the Potency was 28.2 µM (active).

Turning to `Cc1ccc(Cl)cc1-c1ccc(C=Nc2ccc(N3CCOCC3)cc2)o1`, the Potency is 12.6 µM (active).

For `O=C(N/N=C/c1ccccc1O)C1SCCCS1`, the Potency was 14.1 µM (active).

On to `Oc1c(C(Nc2cccc(C(F)(F)F)c2)c2cccnc2)ccc2cccnc12` (configuration not stated), for which the Potency is 28.2 µM (active).

Regarding `CC(C)(C)NCC(=Cc1ccccc1)C(=O)c1ccccc1`, the Potency is 1.41 µM (active).

Turning to `CC(C)CCNC(=O)COc1cccc2c1OC(C)(C)C2`, the Potency result was “inactive”.

Turning to `CCc1cc(-c2nnn(CCC3COCCO3)c2CC)ccc1-c1cn(CCc2c[nH]c3ccccc23)nn1` (configuration not stated), the Potency was 8.91 µM (active).

As to `C/C(=N\NC(=O)c1cc(C2CC2)nc2ccccc12)c1ccc(O)cc1O`, the Potency was 3.55 µM (active).

Consider `CN(Cc1cnc2nc(N)nc(N)c2n1)c1ccc(C(=O)N[C@@H](CCC(=O)O)C(=O)O)cc1`, for which the Potency is 0.398 µM (active).

For the compound `Cc1ccccc1C(=O)N1CCN(c2ccc(NC(=O)c3ccc4c(c3)OCCO4)cc2)CC1`, the Potency is 3.98 µM (active).

For the compound `Cn1ncc2c(Nc3cccc(Cl)c3)nc(Nc3cccc(Cl)c3)nc21`, the Potency is 28.2 µM (active).

Consider `Cc1nc(-c2ccc(F)cc2)c(CC(=O)N(C)CC(=O)Nc2ccc(Cl)c(C(F)(F)F)c2)s1`, for which the Potency was 25.1 µM (active).

With `Cc1ccc(C(=O)N/C(=C/c2ccc(-c3ccc([N+](=O)[O-])cc3)o2)C(=O)NCCCN(C)C)cc1`, the Potency was 25.1 µM (active).

Take `C=CCN(C(=O)CSc1nc2c(sc3ccccc32)c(=O)n1CCN(CC)CC)c1ccccc1`: the Potency was 28.2 µM (active).

Regarding `Cc1cc(C)cc(NC(=O)/C(C#N)=C/c2cn(CC(=O)NCc3ccco3)c3ccccc23)c1`, the Potency is 1.78 µM (active).

For the compound `O=C(N/N=C/c1ccccc1O)C1CCCC1`, the Potency is 28.2 µM (active).

On to `O=S(=O)(c1ccc2nc(COc3ccc(Cl)cc3Cl)[nH]c2c1)N1CCOCC1`, for which the Potency entry is “inactive”.
